Our source for the growth inhibition values is PubChem BioAssay (NCI).

Structures are written as SMILES. This is part of a sample that, as a whole, favours compounds with a hit. Of some 79,000 tested, about 15% had one in any assay. Calls of active or inactive are those of the source. Cut-off read from the data, not from the text of the source: active = growth inhibition above about 70%; inactive = the rest.

This assay is described as follows: NCI Yeast Anticancer Drug Screen. Data for the cln2 rad14 strain (AID 165).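 Note: 0% = growth equal to vehicle treated cultures.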 The following applies: S. cerevisiae cln2 rad14 strain, at 50.0 µM, active compounds read high. As to the method:
Growth inhibition of yeast strains with defined genetic alterations is measured as a screen for potential anti-cancer activity. Selected strains with alterations in DNA damage repair or cell cycle control were exposed to compounds and growth inhibition was measured relative to vehicle treated controls. The strain used in this assay is cln2 rad14
As for `O=C(Nc1ccc([N+](=O)[O-])cc1)c1ccc(Cl)cc1`, the growth inhibition was -50.5% (inactive).
Turning to `Cc1c(S)cnc2ccccc12`, the growth inhibition was -66.6% (inactive).
For the compound `Cc1cc(C)c(NC(=O)NC2CCCCC2)c(C)c1`, the growth inhibition is -3.55% (inactive).
For `CCN(C(=S)Nc1cccc(OC)c1)c1ccccc1`, the growth inhibition is -1.45% (inactive).
For the compound `COc1cccc2sc(-n3c(C)nc4ccccc4c3=O)nc12`, the growth inhibition is 17.9% (inactive).
In the case of `COc1cc(C2C3=C(COC3=O)Oc3cc4c(cc32)OCO4)ccc1OC(C)=O` (stereo not given), the growth inhibition is 21.1% (inactive).
Consider `O=CC1=CCC2c3[nH]c4ccccc4c3CCN2C1` (stereo not given), for which the growth inhibition was 27.2% (inactive).
Regarding `N#CC(=C1C=CC(=NO)C=C1)c1ccc(Cl)cc1`, the growth inhibition is -124% (inactive).
Consider `O=C(CCC(=O)Nc1cccc(Cl)c1)CC(=O)c1ccc(F)cc1`, for which the growth inhibition is -23.9% (inactive).
On to `O=S(=O)(O)c1cc(O)c(N=NC2S(=O)(=O)OCCOS2(=O)=O)c2ccccc12`, for which the growth inhibition was -9.2% (inactive).
With `CCCCCCSC#N`, the growth inhibition was 18.1% (inactive).
Consider `Cc1cc(CN(C)C)cc(C(C)C)c1O`, for which the growth inhibition was 34.1% (inactive).
As for `O=P(O)(O)OC1C(OP(=O)(O)O)C(OP(=O)(O)O)C(OP(=O)(O)O)C(OP(=O)(O)O)C1OP(=O)(O)O.[Zn+2]` (stereo not given), the growth inhibition was 9.6% (inactive).
Regarding `CC(c1ccccc1)N1COc2cc3c(cc2C1)OCN(C(C)c1ccccc1)C3` (stereo not given), the growth inhibition was -11.8% (inactive).
Take `CCCCCCCCC(=O)N1CCOCC1`: the growth inhibition is 16.4% (inactive).
`N#CC(C#N)=C1C=CC=CC=C1`: the growth inhibition was -11.4% (inactive).
Regarding `CCCCCOc1ccc(/C=C\C(=O)O)cc1`, the growth inhibition was -6.75% (inactive).
For `NC(=O)c1csc(Nc2csc(N)n2)n1`, the growth inhibition was -13.6% (inactive).
Under `Cc1ccc(NC(=O)C2C(=O)N(c3ccc(C)c(C)c3)C(=O)C2N=N)cc1C` (stereo not given) stands -41.8% (inactive).
Consider `C[Si](C)(C)c1ccc(C(=O)O)cc1`, for which the growth inhibition was 3.2% (inactive).
Consider `O=C(C[N+]12CC=C(CO)C1C(O)CC2)c1ccc(Br)cc1` (stereo not given), for which the growth inhibition is -24.4% (inactive).
Turning to `CCOC(=O)C(=O)c1cn(C)c(=O)n(C)c1=O`, the growth inhibition was 3.8% (inactive).
The same measure for `Cc1cc[n+](-c2nc3c([O-])n(C)c(=O)n(C)c-3n2)cc1`: -40.2% (inactive); for `O=c1[nH]cc(Cl)cc1[N+](=O)[O-]`: 2.3% (inactive); for `COc1cc(/C=C/C(=O)N[C@@H]2C(=O)N3[C@@H]2SC(C)(C)[C@@H]3C(=O)O)cc(OC)c1OC`: 10.1% (inactive).
With `O=C(Nc1cccc(C(F)(F)F)c1)OCCOc1ccc(Cl)cc1`, the growth inhibition is 98% (active).
For `CCC1(c2ccccc2)CCCC/C1=N/NC(N)=O` (stereo not given), the growth inhibition is 2.2% (inactive).
As for `CN1CCN(CC2C(=O)C3CCC2C3)CC1` (stereo not given), the growth inhibition is -7.85% (inactive).
The same measure for `Nc1ccc2nc3n(c(=O)c2c1)CCCCC3`: 23.2% (inactive); for `O=C(CCCCC(=O)NC1c2ccccc2Oc2ccccc21)NC1c2ccccc2Oc2ccccc21`: 32% (inactive).
`CSc1ncc(CO)c(Nc2ccc(F)cc2)n1`: the growth inhibition is -20% (inactive).
As to `CN(C)c1nc(Cl)cc2nc(Cl)cn12`, the growth inhibition was -0.35% (inactive).
With `CC1=CC(C)S(=O)(=O)C1` (stereo not given), the growth inhibition is -5.7% (inactive).
Take `O=C(O)CC(C(=O)O)=C1CCCCC1`: the growth inhibition was 8.15% (inactive).
Under `CC(=O)Nc1cc(C)c(C(=O)OC(=O)c2cc(C)c(NC(C)=O)cc2C)cc1C` stands -57.6% (inactive).
With `OC1CCCC2OC2CC1` (stereo not given), the growth inhibition was 11.7% (inactive).
Regarding `CNc1c(F)cc(C#N)cc1F`, the growth inhibition was 3.8% (inactive).
As for `Cc1cccc(C2=N/C(=C\c3ccc4c(c3)OC(O)O4)C(=O)O2)c1` (stereo not given), the growth inhibition is 3.55% (inactive).
With `CC1=CC(=O)C(=CN2C(=O)/C(=C\c3cccnc3)NC2=S)C(=O)O1`, the growth inhibition is -20.1% (inactive).
The same measure for `COc1cccc(NC(=S)NCc2cccnc2)c1`: 9.25% (inactive).
